# Measurements: paper PMC11062922 (Nature Chemical Biology, 2023)
# Where two headings read alike, the source gives them in different places.
# How the values were obtained:
# Design in all cases: species or system human, MV4-11 + K-562 + COLO205 + SK-N-BE2 + OVCAR-8
# CLK2 = details: read-out: apparent Kd; compound concentrations: 100 nM and 1000 nM (sheet 'Samples'), CATDS: 1; n = 1
# CSNK1D = details: read-out: apparent Kd, n = 1
# CSNK1E = details: read-out: apparent Kd, n = 1
# MAPK14 = details: read-out: apparent Kd, n = 1
# MAPKAPK2 = details: read-out: apparent Kd, n = 1
# MAPK10 = details: read-out: apparent Kd; compound concentrations: 100 nM and 1000 nM (sheet 'Samples'), CATDS: 0.138963906660688; n = 1
# MAPK9 = details: read-out: apparent Kd; compound concentrations: 100 nM and 1000 nM (sheet 'Samples'), CATDS: 0.12372123914536701; n = 1
# NQO2 = details: read-out: apparent Kd; compound concentrations: 100 nM and 1000 nM (sheet 'Samples'), CATDS: 0.189684513322773; n = 1
# PIK3CD = details: read-out: apparent Kd; compound concentrations: 100 nM and 1000 nM (sheet 'Samples'), CATDS: 0.41134743817449698; n = 1
# CLK1 = details: read-out: apparent Kd, n = 1
# CLK4 = details: read-out: apparent Kd, n = 1
# DYRK1A = details: read-out: apparent Kd, n = 1
# GSK3B = details: read-out: apparent Kd; compound concentrations:100 nM and 1000 nM (sheet 'Samples'); n = 1
# NEK3 = details: read-out: apparent Kd; compound concentrations: 100 nM and 1000 nM (sheet 'Samples'), CATDS: 0.168041576676878; n = 1
# PIK3CG = details: read-out: apparent Kd; compound concentrations: 100 nM and 1000 nM (sheet 'Samples'), CATDS: 0.474922434423799; n = 1
# JAK2 = details: read-out: apparent Kd; compound concentrations: 100 nM and 1000 nM (sheet 'Samples'), CATDS: 0.15367863363527601; n = 1
# PTK2 = details: read-out: apparent Kd; compound concentrations: 100 nM and 1000 nM (sheet 'Samples'), CATDS: 0.76143962131213405; n = 1
# RPS6KA1 = details: read-out: apparent Kd; compound concentrations: 100 nM and 1000 nM (sheet 'Samples'), CATDS: 9.5788061874141406E-2; n = 1
# RPS6KA3 = details: read-out: apparent Kd; compound concentrations: 100 nM and 1000 nM (sheet 'Samples'), CATDS: 9.4623993582158103E-2; n = 1
# GSK3A = details: read-out: apparent Kd; compound concentrations:100 nM and 1000 nM (sheet 'Samples'); n = 1
# CSNK2A2 = details: read-out: apparent Kd; compound concentrations: 100 nM and 1000 nM (sheet 'Samples'), CATDS: 0.28231341025767498; n = 1
# PDXK = details: read-out: apparent Kd; compound concentrations: 100 nM and 1000 nM (sheet 'Samples'), CATDS: 0.33190254365372501; n = 1
# CSNK1A1 = details: read-out: apparent Kd; compound concentrations: 100 nM and 1000 nM (sheet 'Samples'), CATDS: 9.6046167396209803E-2; n = 1
# MAPK11 = details: read-out: apparent Kd; compound concentrations: 100 nM and 1000 nM (sheet 'Samples'), CATDS: 9.0675457178051394E-2; n = 1
# RIPK2 = details: read-out: apparent Kd; compound concentrations: 100 nM and 1000 nM (sheet 'Samples'), CATDS: 0.10111059470888201; n = 1
# [1] = compound concentrations:100 nM and 1000 nM (sheet 'Samples')
compound,measurement,setting,value
FC(F)(F)c1cccc(Nc2nccc(-c3cnn4nc(-c5ccccc5)ccc34)n2)c1 [GW819077X],potency estimated from few doses,CLK2,960 nM
CCc1cccc(NC(=O)Nc2ccc(Oc3ccc4nc(NC(=O)OC)[nH]c4c3)cc2)c1 [GW673715X],potency estimated from few doses,"CSNK1D; compound concentrations: 100 nM and 1000 nM (sheet 'Samples'), CATDS: 0.27728092810056698",739 nM
same,potency estimated from few doses,"CSNK1E; compound concentrations: 100 nM and 1000 nM (sheet 'Samples'), CATDS: 0.214439081495093",1270 nM
same,potency estimated from few doses,"MAPK14; compound concentrations: 100 nM and 1000 nM (sheet 'Samples'), CATDS: 0.234253056752116",1030 nM
same,potency estimated from few doses,"MAPKAPK2; compound concentrations: 100 nM and 1000 nM (sheet 'Samples'), CATDS: 0.28890607877709801",685 nM
CCCCc1nn2ncccc2c1-c1ccnc(NC2CC2)n1 [GW684374X],potency estimated from few doses,"CSNK1D; compound concentrations: 100 nM and 1000 nM (sheet 'Samples'), CATDS: 0.183460166751924",702 nM
same,potency estimated from few doses,"CSNK1E; compound concentrations: 100 nM and 1000 nM (sheet 'Samples'), CATDS: 0.13214440190412699",1590 nM
same,potency estimated from few doses,MAPK10,1370 nM
same,potency estimated from few doses,MAPK9,1960 nM
same,potency estimated from few doses,NQO2,655 nM
same,potency estimated from few doses,PIK3CD,178 nM
O=c1[nH]cc(-c2ccc(O)cc2)c2sc(-c3ccncc3)cc12 [GSK1033723A],potency estimated from few doses,CLK1; [1],471 nM
same,potency estimated from few doses,CLK4; [1],148 nM
same,potency estimated from few doses,DYRK1A; [1],1550 nM
same,potency estimated from few doses,GSK3B,1220 nM
CC(C)C(=O)N[C@@H]1CCN(C(=O)Nc2nc3c(s2)-c2nc(-c4ccccc4Cl)ncc2CC3)C1 [BI00047804],potency estimated from few doses,"CLK1; compound concentrations: 100 nM and 1000 nM (sheet 'Samples'), CATDS: 0.240445755473225",416 nM
same,potency estimated from few doses,"CLK4; compound concentrations: 100 nM and 1000 nM (sheet 'Samples'), CATDS: 0.26423272520910102",334 nM
same,potency estimated from few doses,NEK3,1310 nM
same,potency estimated from few doses,PIK3CG,115 nM
Fc1ccc(-c2ncn(C3CCNCC3)c2-c2ccnc(Oc3ccc(F)c(F)c3)n2)cc1 [SB-253228],potency estimated from few doses,CSNK1D; [1],505 nM
same,potency estimated from few doses,CSNK1E; [1],1260 nM
same,potency estimated from few doses,MAPK14; [1],395 nM
same,potency estimated from few doses,MAPKAPK2; [1],125 nM
CCCNC(=O)c1ccc(Nc2ncc(C(F)(F)F)c(Nc3ccccc3C(C)=O)n2)c(Br)c1 [BI00801818],potency estimated from few doses,"CLK1; compound concentrations: 100 nM and 1000 nM (sheet 'Samples'), CATDS: 0.21092266840342",154 nM
same,potency estimated from few doses,"CLK4; compound concentrations: 100 nM and 1000 nM (sheet 'Samples'), CATDS: 0.13004922294711499",524 nM
same,potency estimated from few doses,"DYRK1A; compound concentrations: 100 nM and 1000 nM (sheet 'Samples'), CATDS: 0.12917753556196801",534 nM
same,potency estimated from few doses,JAK2,330 nM
same,potency estimated from few doses,PTK2,11.3 nM
same,potency estimated from few doses,RPS6KA1,1590 nM
same,potency estimated from few doses,RPS6KA3,1690 nM
COc1ccc(CSc2nnc(-c3ccc4ncsc4c3)o2)cc1C(F)(F)F [TPKI-91],potency estimated from few doses,CLK1; [1],549 nM
same,potency estimated from few doses,CLK4; [1],599 nM
same,potency estimated from few doses,GSK3A,131 nM
same,potency estimated from few doses,GSK3B,72.5 nM
Nc1ncnc2[nH]c(-c3ccccc3)nc12 [AH5015_KCGS],potency estimated from few doses,"CLK4; compound concentrations: 100 nM and 1000 nM (sheet 'Samples'), CATDS: 0.40901388179724202",1090 nM
same,potency estimated from few doses,CSNK2A2,2320 nM
same,potency estimated from few doses,PDXK,1610 nM
CC1(C)CC(n2cnc(-c3ccc(F)cc3)c2-c2ccnc(N)n2)CC(C)(C)N1 [SB-221466],potency estimated from few doses,CSNK1A1,694 nM
same,potency estimated from few doses,"CSNK1D; compound concentrations: 100 nM and 1000 nM (sheet 'Samples'), CATDS: 0.25228114630202902",37.6 nM
same,potency estimated from few doses,"CSNK1E; compound concentrations: 100 nM and 1000 nM (sheet 'Samples'), CATDS: 0.19281480161649001",65.4 nM
same,potency estimated from few doses,MAPK11,958 nM
same,potency estimated from few doses,"MAPK14; compound concentrations: 100 nM and 1000 nM (sheet 'Samples'), CATDS: 0.38213111916194098",18.8 nM
same,potency estimated from few doses,"MAPKAPK2; compound concentrations: 100 nM and 1000 nM (sheet 'Samples'), CATDS: 0.16941172485113901",89.6 nM
same,potency estimated from few doses,RIPK2,537 nM
